Tests used:
Assay in all cases: DAPPL (digital affinity profiling via proximity ligation, sequencing); 10 mM Tris-HCl pH 7.5, 50 mM NaCl, 1 mM DTT, 4% glycerol, room temperature, 30 min; GST-TFs on glutathione beads, 16-mer random dsDNA library, 0.1% formaldehyde crosslink after washing; high values mean tight binding
FLI1 = target: T1, FLI1 (Homo sapiens, UniProt Q01543 1-452); settings: protein: recombinant; tags: N-terminal GST; dsDNA, one strand shown
T1 sequence: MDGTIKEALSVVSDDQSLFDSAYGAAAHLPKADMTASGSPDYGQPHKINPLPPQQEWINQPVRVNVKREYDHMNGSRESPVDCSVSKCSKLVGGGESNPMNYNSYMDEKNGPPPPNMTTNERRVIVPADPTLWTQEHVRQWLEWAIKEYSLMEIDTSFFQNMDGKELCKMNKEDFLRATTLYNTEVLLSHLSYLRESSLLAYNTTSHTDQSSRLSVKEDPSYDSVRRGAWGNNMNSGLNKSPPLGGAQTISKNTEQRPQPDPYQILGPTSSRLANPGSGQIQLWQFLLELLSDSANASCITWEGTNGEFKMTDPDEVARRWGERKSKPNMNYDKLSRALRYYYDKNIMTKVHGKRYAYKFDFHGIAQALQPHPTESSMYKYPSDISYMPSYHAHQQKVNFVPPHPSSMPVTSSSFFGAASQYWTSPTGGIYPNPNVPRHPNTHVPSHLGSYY
Outline: (§1)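 Human transcription factors were made in yeast as GST fusions, captured on glutathione beads and barcoded with DNA. With a tag-only sample included, the pool was incubated with 200 nmole of a random double-stranded 16-mer DNA library in Tris/NaCl/DTT/glycerol buffer at room temperature for 30 min, then crosslinked with 0.1% formaldehyde after washing, ligated by proximity, amplified and sequenced. For binding signal, each hexamer's read frequency for a factor is divided by its frequency for the tag-only sample.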

ELK1 = target: T2, ELK1 (Homo sapiens, UniProt P19419 1-428); settings: protein: recombinant; tags: N-terminal GST; dsDNA, one strand shown
T2 sequence: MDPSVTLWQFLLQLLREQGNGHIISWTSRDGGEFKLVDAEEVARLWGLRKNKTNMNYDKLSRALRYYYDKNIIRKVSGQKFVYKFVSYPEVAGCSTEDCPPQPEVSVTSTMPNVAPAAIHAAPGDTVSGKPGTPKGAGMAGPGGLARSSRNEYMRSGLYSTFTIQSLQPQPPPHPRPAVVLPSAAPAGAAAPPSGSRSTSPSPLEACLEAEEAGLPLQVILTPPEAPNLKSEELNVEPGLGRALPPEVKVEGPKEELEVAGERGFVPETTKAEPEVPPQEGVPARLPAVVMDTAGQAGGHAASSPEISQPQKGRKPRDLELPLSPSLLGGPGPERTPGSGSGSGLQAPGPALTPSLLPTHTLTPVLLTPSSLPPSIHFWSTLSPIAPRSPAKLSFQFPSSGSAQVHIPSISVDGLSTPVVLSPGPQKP
Outline: as §1

GABPA = target: T3, GABPA (Homo sapiens, UniProt Q06546 1-454); settings: protein: recombinant; tags: N-terminal GST; dsDNA, one strand shown
T3 sequence: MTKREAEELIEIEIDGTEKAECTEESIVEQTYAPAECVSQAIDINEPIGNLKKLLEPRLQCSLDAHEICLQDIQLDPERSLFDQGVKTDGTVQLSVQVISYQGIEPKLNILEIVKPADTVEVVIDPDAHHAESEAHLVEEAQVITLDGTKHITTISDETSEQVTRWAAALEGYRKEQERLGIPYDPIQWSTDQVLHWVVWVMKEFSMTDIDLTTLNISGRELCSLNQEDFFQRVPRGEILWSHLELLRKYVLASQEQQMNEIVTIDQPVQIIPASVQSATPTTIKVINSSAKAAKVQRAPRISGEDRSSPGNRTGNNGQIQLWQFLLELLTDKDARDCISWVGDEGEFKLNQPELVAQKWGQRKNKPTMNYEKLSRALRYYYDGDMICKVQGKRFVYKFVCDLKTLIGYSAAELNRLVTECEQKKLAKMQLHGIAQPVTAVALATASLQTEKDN
Outline: as §1

ERG = target: T4, ERG (Homo sapiens, UniProt P11308 1-479); settings: protein: recombinant; tags: N-terminal GST; dsDNA, one strand shown
T4 sequence: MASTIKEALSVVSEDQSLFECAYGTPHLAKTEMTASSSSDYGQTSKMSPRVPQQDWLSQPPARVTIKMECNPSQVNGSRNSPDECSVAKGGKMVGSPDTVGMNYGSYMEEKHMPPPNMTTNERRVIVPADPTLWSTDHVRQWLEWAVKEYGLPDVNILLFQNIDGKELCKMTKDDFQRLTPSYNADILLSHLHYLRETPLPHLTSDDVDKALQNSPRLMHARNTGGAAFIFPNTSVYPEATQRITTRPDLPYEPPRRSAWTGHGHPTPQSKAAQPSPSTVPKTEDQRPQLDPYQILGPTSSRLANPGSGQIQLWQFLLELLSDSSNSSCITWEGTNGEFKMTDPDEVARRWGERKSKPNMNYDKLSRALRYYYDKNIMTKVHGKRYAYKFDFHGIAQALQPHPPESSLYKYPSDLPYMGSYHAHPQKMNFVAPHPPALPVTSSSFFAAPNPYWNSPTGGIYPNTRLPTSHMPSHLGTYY
Outline: as §1

ELF1 = ELF1 (Homo sapiens, UniProt P32519 1-619); settings: protein: recombinant; tags: N-terminal GST; dsDNA, one strand shown
Outline: as §1

EHF = target: T5, EHF (Homo sapiens, UniProt Q9NZC4 1-300); settings: protein: recombinant; tags: N-terminal GST; dsDNA, one strand shown
T5 sequence: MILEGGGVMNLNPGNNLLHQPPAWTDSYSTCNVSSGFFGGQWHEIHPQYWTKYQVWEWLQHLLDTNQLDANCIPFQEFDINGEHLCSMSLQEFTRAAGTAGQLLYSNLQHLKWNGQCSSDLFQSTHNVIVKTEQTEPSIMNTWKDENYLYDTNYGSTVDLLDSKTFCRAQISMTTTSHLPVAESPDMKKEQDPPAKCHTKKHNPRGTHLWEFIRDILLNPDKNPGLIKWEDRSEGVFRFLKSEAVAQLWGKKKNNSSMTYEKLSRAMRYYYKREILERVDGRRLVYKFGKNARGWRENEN
Outline: as §1

SPI1 = SPI1 (Homo sapiens, UniProt P17947 1-270); settings: protein: recombinant; tags: N-terminal GST; dsDNA, one strand shown
Outline: as §1

SPIB = SPIB (Homo sapiens, UniProt Q01892 1-262); settings: protein: recombinant; tags: N-terminal GST; dsDNA, one strand shown
Outline: as §1

FEV = target: T6, FEV (Homo sapiens, UniProt Q99581 1-238); settings: protein: recombinant; tags: N-terminal GST; dsDNA, one strand shown
T6 sequence: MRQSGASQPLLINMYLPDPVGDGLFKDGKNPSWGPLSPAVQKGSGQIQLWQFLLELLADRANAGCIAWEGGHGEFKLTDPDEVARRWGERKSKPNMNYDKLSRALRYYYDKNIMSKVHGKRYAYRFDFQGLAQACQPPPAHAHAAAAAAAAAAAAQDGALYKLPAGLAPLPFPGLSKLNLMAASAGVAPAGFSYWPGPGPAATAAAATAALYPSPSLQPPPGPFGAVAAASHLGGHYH
Outline: as §1

ETV5 = ETV5 (Homo sapiens, UniProt P41161 1-510); settings: protein: recombinant; tags: N-terminal GST; dsDNA, one strand shown
Outline: as §1

HSF1 = HSF1 (Homo sapiens, UniProt Q00613 1-529); settings: protein: recombinant; tags: N-terminal GST; chain copies: 3; dsDNA, one strand shown
Outline: as §1

SPIC = target: T7, SPIC (Homo sapiens, UniProt Q8N5J4 1-248); settings: protein: recombinant; tags: N-terminal GST; dsDNA, one strand shown
T7 sequence: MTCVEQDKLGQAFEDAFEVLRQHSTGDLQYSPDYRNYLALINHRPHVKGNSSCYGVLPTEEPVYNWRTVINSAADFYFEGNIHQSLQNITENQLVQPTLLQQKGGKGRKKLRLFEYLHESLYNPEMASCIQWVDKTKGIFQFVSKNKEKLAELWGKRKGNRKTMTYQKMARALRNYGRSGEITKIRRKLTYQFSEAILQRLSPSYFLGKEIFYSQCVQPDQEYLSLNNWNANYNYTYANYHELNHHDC
Outline: as §1

ELF4 = ELF4 (Homo sapiens, UniProt Q99607 1-663); settings: protein: recombinant; tags: N-terminal GST; dsDNA, one strand shown
Outline: as §1

ELK4 = target: T8, ELK4 (Homo sapiens, UniProt P28324-2 1-405); settings: protein: recombinant; tags: N-terminal GST; dsDNA, one strand shown
T8 sequence: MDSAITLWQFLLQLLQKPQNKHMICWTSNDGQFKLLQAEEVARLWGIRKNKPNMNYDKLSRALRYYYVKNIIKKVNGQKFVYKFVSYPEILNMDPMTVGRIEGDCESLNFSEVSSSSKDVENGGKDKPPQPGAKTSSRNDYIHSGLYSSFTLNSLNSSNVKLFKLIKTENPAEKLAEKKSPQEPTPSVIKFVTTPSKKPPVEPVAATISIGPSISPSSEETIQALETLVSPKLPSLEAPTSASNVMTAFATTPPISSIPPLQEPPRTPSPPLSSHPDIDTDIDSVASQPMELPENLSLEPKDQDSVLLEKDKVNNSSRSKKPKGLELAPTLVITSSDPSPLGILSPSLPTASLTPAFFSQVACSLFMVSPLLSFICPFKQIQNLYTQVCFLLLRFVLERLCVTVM
Outline: as §1

ETV2 = target: T9, ETV2 (Homo sapiens, UniProt O00321 1-342); settings: protein: recombinant; tags: N-terminal GST; dsDNA, one strand shown
T9 sequence: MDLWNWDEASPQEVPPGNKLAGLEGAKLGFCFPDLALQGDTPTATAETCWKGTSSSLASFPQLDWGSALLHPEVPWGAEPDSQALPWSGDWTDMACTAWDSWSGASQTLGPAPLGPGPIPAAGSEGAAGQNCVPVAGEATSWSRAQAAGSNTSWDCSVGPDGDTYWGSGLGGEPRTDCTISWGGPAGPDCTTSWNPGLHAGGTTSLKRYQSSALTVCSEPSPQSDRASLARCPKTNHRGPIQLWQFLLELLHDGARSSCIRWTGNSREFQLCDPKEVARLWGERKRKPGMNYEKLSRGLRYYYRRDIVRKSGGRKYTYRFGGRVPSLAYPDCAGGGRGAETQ
Outline: as §1

ELF3 = target: T10, ELF3 (Homo sapiens, UniProt P78545 1-371); settings: protein: recombinant; tags: N-terminal GST; dsDNA, one strand shown
T10 sequence: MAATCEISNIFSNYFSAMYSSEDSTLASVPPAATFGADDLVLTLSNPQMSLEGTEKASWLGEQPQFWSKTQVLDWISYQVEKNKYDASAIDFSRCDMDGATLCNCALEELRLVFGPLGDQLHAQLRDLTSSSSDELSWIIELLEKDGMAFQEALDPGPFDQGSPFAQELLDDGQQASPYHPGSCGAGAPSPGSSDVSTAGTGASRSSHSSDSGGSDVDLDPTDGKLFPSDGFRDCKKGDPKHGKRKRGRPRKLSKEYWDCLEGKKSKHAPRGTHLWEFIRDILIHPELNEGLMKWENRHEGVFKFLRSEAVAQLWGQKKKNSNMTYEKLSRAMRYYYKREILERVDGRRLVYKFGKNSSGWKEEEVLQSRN
Outline: as §1

CRX = CRX (Homo sapiens, UniProt O43186 1-299); settings: protein: recombinant; tags: N-terminal GST; dsDNA, one strand shown
Outline: as §1

ETV1 = ETV1 (Homo sapiens, UniProt P50549 1-477); settings: protein: recombinant; tags: N-terminal GST; dsDNA, one strand shown
Outline: as §1

Chain of ETV1 (P50549 whole entry): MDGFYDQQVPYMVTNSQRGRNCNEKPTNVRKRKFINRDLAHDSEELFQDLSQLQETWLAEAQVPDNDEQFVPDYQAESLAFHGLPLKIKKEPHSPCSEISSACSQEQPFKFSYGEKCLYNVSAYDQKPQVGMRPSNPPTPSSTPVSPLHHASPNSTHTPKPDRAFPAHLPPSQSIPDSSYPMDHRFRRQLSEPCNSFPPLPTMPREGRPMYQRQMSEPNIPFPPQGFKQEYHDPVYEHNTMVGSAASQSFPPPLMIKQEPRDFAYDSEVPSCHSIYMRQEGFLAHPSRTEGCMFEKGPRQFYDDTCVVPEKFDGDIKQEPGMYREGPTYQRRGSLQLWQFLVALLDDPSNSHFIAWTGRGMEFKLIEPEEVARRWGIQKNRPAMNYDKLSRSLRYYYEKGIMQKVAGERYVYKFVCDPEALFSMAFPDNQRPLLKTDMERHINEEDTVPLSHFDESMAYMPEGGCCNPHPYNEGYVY
Chain of ETV5 (P41161 whole entry): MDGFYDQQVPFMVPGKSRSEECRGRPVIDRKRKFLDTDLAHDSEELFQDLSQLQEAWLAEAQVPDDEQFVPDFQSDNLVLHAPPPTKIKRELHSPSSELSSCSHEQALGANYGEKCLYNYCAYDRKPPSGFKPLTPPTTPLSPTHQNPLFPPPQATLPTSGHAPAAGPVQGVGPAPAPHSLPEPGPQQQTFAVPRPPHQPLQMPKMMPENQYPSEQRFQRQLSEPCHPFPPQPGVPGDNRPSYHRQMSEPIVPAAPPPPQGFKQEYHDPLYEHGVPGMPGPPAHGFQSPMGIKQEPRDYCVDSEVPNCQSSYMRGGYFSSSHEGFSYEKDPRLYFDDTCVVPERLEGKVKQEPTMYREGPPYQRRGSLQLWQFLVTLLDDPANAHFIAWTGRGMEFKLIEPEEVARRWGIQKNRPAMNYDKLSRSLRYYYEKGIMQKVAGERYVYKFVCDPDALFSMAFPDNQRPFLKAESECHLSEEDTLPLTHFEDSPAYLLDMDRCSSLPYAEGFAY
Chain of SPIB (Q01892 whole entry): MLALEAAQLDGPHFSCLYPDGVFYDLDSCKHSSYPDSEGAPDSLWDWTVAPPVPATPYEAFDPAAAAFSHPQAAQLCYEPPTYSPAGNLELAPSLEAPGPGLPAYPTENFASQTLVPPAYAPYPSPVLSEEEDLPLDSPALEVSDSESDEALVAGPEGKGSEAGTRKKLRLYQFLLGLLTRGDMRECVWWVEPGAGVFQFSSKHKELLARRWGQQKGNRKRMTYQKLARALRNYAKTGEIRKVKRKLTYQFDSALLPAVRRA
Chain of CRX (O43186 whole entry): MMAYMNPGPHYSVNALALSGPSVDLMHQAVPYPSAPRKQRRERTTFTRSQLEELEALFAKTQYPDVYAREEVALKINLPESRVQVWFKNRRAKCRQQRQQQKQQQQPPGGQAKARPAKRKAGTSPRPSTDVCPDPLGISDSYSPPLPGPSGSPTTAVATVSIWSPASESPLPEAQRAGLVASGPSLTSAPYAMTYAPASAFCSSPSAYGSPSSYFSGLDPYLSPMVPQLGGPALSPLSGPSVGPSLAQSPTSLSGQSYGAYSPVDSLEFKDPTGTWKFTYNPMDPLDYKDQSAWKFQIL
Chain of HSF1 (Q00613 whole entry): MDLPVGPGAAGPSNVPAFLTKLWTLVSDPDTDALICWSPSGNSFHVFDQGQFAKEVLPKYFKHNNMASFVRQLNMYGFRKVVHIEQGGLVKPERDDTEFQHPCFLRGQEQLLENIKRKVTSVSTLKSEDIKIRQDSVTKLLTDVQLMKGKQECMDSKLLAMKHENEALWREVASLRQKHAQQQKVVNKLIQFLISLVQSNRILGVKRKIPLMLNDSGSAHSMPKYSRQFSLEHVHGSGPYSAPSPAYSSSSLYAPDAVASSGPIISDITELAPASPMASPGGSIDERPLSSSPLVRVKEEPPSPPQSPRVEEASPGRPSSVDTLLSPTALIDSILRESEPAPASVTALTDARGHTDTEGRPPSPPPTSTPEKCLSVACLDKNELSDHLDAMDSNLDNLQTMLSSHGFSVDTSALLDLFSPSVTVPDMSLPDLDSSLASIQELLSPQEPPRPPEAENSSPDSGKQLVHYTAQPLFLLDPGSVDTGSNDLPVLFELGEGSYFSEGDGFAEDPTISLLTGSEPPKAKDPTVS
Chain of ELF4 (Q99607 whole entry): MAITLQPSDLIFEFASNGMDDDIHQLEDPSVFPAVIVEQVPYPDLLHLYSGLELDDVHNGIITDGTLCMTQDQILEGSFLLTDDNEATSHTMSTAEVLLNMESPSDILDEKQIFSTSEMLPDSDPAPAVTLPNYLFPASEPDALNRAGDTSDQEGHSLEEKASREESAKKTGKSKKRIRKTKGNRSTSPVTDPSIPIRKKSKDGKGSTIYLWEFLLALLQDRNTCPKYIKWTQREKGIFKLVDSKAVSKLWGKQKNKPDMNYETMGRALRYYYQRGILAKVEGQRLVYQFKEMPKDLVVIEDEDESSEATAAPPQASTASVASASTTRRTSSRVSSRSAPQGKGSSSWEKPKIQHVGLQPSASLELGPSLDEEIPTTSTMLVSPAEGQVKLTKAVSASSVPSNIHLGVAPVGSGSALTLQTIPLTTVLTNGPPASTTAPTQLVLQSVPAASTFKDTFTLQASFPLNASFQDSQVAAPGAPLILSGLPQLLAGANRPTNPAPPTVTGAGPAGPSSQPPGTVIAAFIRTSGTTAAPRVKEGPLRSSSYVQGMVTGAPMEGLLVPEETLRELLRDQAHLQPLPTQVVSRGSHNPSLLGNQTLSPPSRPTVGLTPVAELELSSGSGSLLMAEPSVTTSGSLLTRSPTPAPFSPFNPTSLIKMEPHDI
Chain of ELF1 (P32519 whole entry): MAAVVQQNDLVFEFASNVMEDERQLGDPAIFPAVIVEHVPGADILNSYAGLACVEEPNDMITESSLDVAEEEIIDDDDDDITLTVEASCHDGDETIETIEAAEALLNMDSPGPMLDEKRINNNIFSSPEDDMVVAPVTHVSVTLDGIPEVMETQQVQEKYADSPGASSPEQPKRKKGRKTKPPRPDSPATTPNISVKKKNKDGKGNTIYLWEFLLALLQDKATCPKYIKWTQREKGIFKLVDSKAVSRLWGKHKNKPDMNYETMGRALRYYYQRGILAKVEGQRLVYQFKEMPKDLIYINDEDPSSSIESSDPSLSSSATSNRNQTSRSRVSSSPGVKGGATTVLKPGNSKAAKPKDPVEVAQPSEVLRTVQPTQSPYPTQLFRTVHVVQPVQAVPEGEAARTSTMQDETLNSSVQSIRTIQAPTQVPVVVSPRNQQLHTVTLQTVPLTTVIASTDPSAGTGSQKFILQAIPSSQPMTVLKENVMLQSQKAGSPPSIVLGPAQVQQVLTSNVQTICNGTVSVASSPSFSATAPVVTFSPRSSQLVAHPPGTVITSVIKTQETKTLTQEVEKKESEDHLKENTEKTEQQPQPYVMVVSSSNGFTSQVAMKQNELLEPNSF

## TATGCC
FLI1
  binding signal: 1.11 fold enrichment (6-mer frequency, TF over GST control)
ELK1
  binding signal: 1.27 fold enrichment (6-mer frequency, TF over GST control)
GABPA
  binding signal: 1.21 fold enrichment (6-mer frequency, TF over GST control)
ERG
  binding signal: 1.17 fold enrichment (6-mer frequency, TF over GST control)
ELF1
  binding signal: 1.2 fold enrichment (6-mer frequency, TF over GST control)
EHF
  binding signal: 1.18 fold enrichment (6-mer frequency, TF over GST control)
SPI1
  binding signal: 1.11 fold enrichment (6-mer frequency, TF over GST control)
SPIB
  binding signal: 1.26 fold enrichment (6-mer frequency, TF over GST control)
FEV
  binding signal: 1.13 fold enrichment (6-mer frequency, TF over GST control)
ETV5
  binding signal: 1.18 fold enrichment (6-mer frequency, TF over GST control)
HSF1
  binding signal: 1.06 fold enrichment (6-mer frequency, TF over GST control)
SPIC
  binding signal: 1.28 fold enrichment (6-mer frequency, TF over GST control)
ELF4
  binding signal: 1.15 fold enrichment (6-mer frequency, TF over GST control)
ELK4
  binding signal: 1.17 fold enrichment (6-mer frequency, TF over GST control)
ETV2
  binding signal: 1.05 fold enrichment (6-mer frequency, TF over GST control)
ELF3
  binding signal: 1.01 fold enrichment (6-mer frequency, TF over GST control)
CRX
  binding signal: 1.18 fold enrichment (6-mer frequency, TF over GST control)
ETV1
  binding signal: 1.28 fold enrichment (6-mer frequency, TF over GST control)

Reference: publication PMC7862700, “An all-to-all approach to the identification of sequence-specific readers for epigenetic DNA modifications on cytosine”
